Experimental data reported in PubChem BioAssay (NCATS).
Inconclusive results are not listed. Active and inactive are the calls of the source. Calls come from the whole dose curve; as a rule, active = well fitted inhibition curve with a large enough effect; inconclusive = small, poorly fitted or top-dose-only effect; inactive = flat fitted curve, though single readings scatter. Where a SMILES comes first, the peptide text is derived from it. [ ]: non-standard residue; d: D form. pGlu = O=C1CC[C@@H](C(=O)O)N1

Tests used:
CRL-7250 = normal cell line; assay: Cytotoxic Profiling of Annotated Libraries Using Quantitative High-Throughput Screening (AID 1296008); conditions: Five cell lines viability, CellTiter-Glo ATP luminescence, 48-72 h; max response: hits give low values
How it was run: (§1)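 Compounds were pin-transferred onto cells and incubated 48 or 72 hr at 37 degree Celsius, 95% humidity. CellTiter-Glo was added, plates sat 10 min at room temperature, then ATP-coupled luminescence was imaged as the viability read-out.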

HEK293 = assay: as above; conditions: Five cell lines viability, CellTiter-Glo ATP luminescence, 48-72 h; max response: hits give low values
How it was run: as §1

HaCat = assay: as above; conditions: Five cell lines viability, CellTiter-Glo ATP luminescence, 48-72 h; max response: hits give low values
How it was run: as §1

NIH3T3 = assay: as above; conditions: Five cell lines viability, CellTiter-Glo ATP luminescence, 48-72 h; max response: hits give low values
How it was run: as §1

MCC-13 = assay: qHTS assay to identify novel small-molecules to repurpose for Merkel cell carcinoma treatment (AID 1296009); conditions: MCC and control cell lines, CellTiter-Glo viability, 72 h; series mostly up to 46 µM
How it was run: (§2)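 Luminescence from CellTiter-Glo, read 10 min after addition at room temperature, reported viability following a 72 hr, 37 degree celsius treatment with NPC or MIPE compounds in titration; values normalized to plate controls.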

MCC-26 = assay: as above; conditions: MCC and control cell lines, CellTiter-Glo viability, 72 h; series mostly up to 46 µM
How it was run: as §2

MKL-1 = assay: as above; conditions: MCC and control cell lines, CellTiter-Glo viability, 72 h; series mostly up to 46 µM
How it was run: as §2

MKL-2 = assay: as above; conditions: MCC and control cell lines, CellTiter-Glo viability, 72 h; series mostly up to 46 µM
How it was run: as §2

HEK293T = assay: as above; conditions: MCC and control cell lines, CellTiter-Glo viability, 72 h; at 44.8 µM (top of the series) unless noted
How it was run: as §2

KB-3-1 = assay: Cytotoxic Profiling of Annotated Libraries Using Quantitative High-Throughput Screening (AID 1296008); conditions: Five cell lines viability, CellTiter-Glo ATP luminescence, 48-72 h; max response: hits give low values
How it was run: as §1
% is set by controls: 0 for no effect and ±100 for the full control effect; potency is the fitted concentration of half-maximal effect.
Note: nearly all actives have a fitted effect of over 60% in size.

C/C(=N\O)[C@@H](C)NCC(C)(C)CN[C@H](C)/C(C)=N/O
inactive: outcome (CRL-7250) | max response (HEK293) -22.3% | max response (HaCat) -13.6% | max response (NIH3T3) -0.119% | Potency (MCC-13) | Potency (MCC-26) | Potency (MKL-1) | Potency (MKL-2)

Nc1ccc(C(=O)OCC(O)CO)cc1 (stereo not drawn)
inactive: max response (CRL-7250) -0.994% | max response (HEK293) -11.2% | max response (HaCat) -8.17% | max response (NIH3T3) 2.44% | Potency (MCC-13) | Potency (MCC-26) | Potency (MKL-1) | Potency (MKL-2)

Clc1ccc2c(c1)Nc1ccccc1S2
inactive: max response (CRL-7250) -4.08% | max response (HEK293) -6.16% | max response (HaCat) -13.4% | outcome (NIH3T3) | Potency (MCC-13) | Potency (MCC-26) | Potency (MKL-1) | Potency (MKL-2)

CC(=O)OC[C@H]1O[C@@H](OC(C)=O)[C@H](OC(C)=O)[C@@H]1OC(C)=O
inactive: max response (CRL-7250) -4.36% | max response (HEK293) 1.73% | max response (HaCat) 2.57% | outcome (NIH3T3) | Potency (MCC-13) | Potency (MCC-26) | Potency (MKL-1) | Potency (MKL-2)

N#Cc1cc(NC(=O)C(=O)O)c(Cl)c(NC(=O)C(=O)O)c1
inactive: outcome (CRL-7250) | max response (HEK293) -3.47% | max response (HaCat) -3.53% | max response (NIH3T3) -0.466% | Potency (MCC-13) | Potency (MCC-26) | Potency (MKL-1) | Potency (MKL-2)

CC(=O)c1cc2ccccc2s1
inactive: max response (CRL-7250) -0.976% | max response (HEK293) -8.14% | max response (HaCat) -0.924% | max response (NIH3T3) 1.18% | Potency (MCC-13) | Potency (MCC-26) | Potency (MKL-1) | Potency (MKL-2)

CCOC(=O)C(=O)CCCCCCl
inactive: outcome (CRL-7250) | max response (HEK293) -7.06% | max response (HaCat) -12.5% | outcome (NIH3T3) | Potency (MCC-13) | Potency (MCC-26) | Potency (MKL-1) | Potency (MKL-2)

O=C(CCCl)NCCc1ccccc1
inactive: outcome (CRL-7250) | max response (HEK293) -1.92% | max response (HaCat) 0.301% | max response (NIH3T3) -1.58% | Potency (MCC-13) | Potency (MCC-26) | Potency (MKL-1) | Potency (MKL-2)

OC1(c2ccccc2)CCNCC1
inactive: max response (CRL-7250) 0.914% | max response (HEK293) 1.58% | max response (HaCat) -1.01% | outcome (NIH3T3) | Potency (MCC-13) | Potency (MKL-1) | Potency (MKL-2)

CCOC(=O)C(=O)c1csc(NC=O)n1
inactive: max response (CRL-7250) -5.63% | max response (HEK293) 3.1% | max response (HaCat) 4.32% | max response (NIH3T3) 0.793% | Potency (MCC-13) | Potency (MCC-26) | Potency (MKL-1) | Potency (MKL-2)

CSCC[C@H](NC(=O)[C@H](Cc1c[nH]c2ccccc12)NC(=O)CCNC(=O)OC(C)(C)C)C(=O)N[C@@H](CC(=O)O)C(=O)N[C@@H](Cc1ccccc1)C(N)=O
inactive: max response (CRL-7250) 0.728% | max response (HEK293) 0.664% | max response (HaCat) -2.67% | outcome (NIH3T3) | Potency (MCC-13) | Potency (MCC-26) | Potency (MKL-1) | Potency (MKL-2)

O=C(O)C1CCC1
inactive: outcome (CRL-7250) | max response (HEK293) -2.16% | max response (HaCat) 1.71% | max response (NIH3T3) -4.19% | Potency (MCC-13) | Potency (MCC-26) | Potency (MKL-1) | Potency (MKL-2)

C/C(=C1\CCOC(=O)S1)N(C=O)Cc1cnc(C)nc1N
inactive: max response (CRL-7250) -21.8% | max response (HEK293) -12.5% | max response (HaCat) 0.182% | max response (NIH3T3) 0.237% | Potency (MCC-13) | Potency (MCC-26) | Potency (MKL-1) | Potency (MKL-2)

CNC[C@H](O)[C@@H](O)[C@H](O)[C@H](O)CO
inactive: max response (CRL-7250) -2.73% | max response (HEK293) -0.47% | max response (HaCat) -3.04% | max response (NIH3T3) 1.64% | Potency (MCC-13) | Potency (MKL-1) | Potency (MKL-2)

CCNC(=O)[C@@H]1CCCN1C(=O)[C@H](CCCN=C(N)N)NC(=O)[C@H](CC(C)C)NC(=O)CNC(=O)[C@H](Cc1ccc(O)cc1)NC(=O)[C@H](CO)NC(=O)[C@H](Cc1c[nH]c2ccccc12)NC(=O)[C@H](Cc1cnc[nH]1)NC(=O)[C@@H]1CCC(=O)N1 ([pGlu]HWSYGLRP-NHEt)
inactive: outcome (CRL-7250) | max response (HEK293) -8.7% | max response (NIH3T3) -1.57% | Potency (MCC-13) | Potency (MKL-1)

CNC(=O)c1cnn(-c2nc(N)c3ncn([C@@H]4O[C@H](CO)[C@@H](O)[C@H]4O)c3n2)c1
inactive: max response (CRL-7250) -10.9% | outcome (HEK293) | max response (NIH3T3) -3.79% | outcome (HEK293T) | Potency (MCC-13) | Potency (MCC-26) | Potency (MKL-1) | Potency (MKL-2)

CCOC(=O)N1CCC(Nc2ccc(Cl)cc2N)CC1
inactive: max response (CRL-7250) 2.37% | max response (HEK293) -13.9% | max response (HaCat) -14.7% | Potency (MCC-13) | Potency (MCC-26)
active: Potency (MKL-1) 21.1 µM | Potency (MKL-2) 26.6 µM

CCN(CC)CCN
inactive: max response (CRL-7250) 3.12% | max response (HEK293) 2.25% | max response (NIH3T3) -0.486% | Potency (MCC-13) | Potency (MCC-26) | Potency (MKL-1) | Potency (MKL-2)

CN(C)C(=O)CNC(=O)Cc1ccccc1
inactive: max response (CRL-7250) -7.63% | max response (HEK293) -9.26% | outcome (KB-3-1) | max response (NIH3T3) -5.07% | Potency (MCC-13) | Potency (MCC-26) | Potency (MKL-1) | Potency (MKL-2)

CC(=O)Oc1ccc(C2(c3ccc(OC(C)=O)cc3)Oc3ccccc3NC2=O)cc1
active: Potency (CRL-7250) 8.41 µM | Potency (HEK293) 7.5 µM | Potency (KB-3-1) 18.4 µM
inactive: Potency (MKL-1) | Potency (MKL-2)

CCNC(=O)NCCCOc1cccc(CN2CCCCC2)c1
inactive: max response (CRL-7250) -12.2% | max response (HEK293) -59.3% | max response (KB-3-1) -12.8% | outcome (NIH3T3) | Potency (MCC-13) | Potency (MCC-26) | Potency (MKL-1) | Potency (MKL-2)
